This is a sample that favours compounds with a hit; in the whole collection about 10% have one here.
G9a inh = qHTS Assay for Inhibitors of Histone Lysine Methyltransferase G9a; Potency, µM (titrated, usually from 102 µM), without a hit: at the highest dose activity, negative = inhibition, usual class: inhibitors; actives 8.8% (n = 350,000); G9a H3K9 monomethylation, AlphaScreen, 2 h; note: potency is the fitted concentration of half-maximal effect; % is set by controls: 0 for no effect and ±100 for the full control effect; nearly all actives have a fitted effect of over 75% in size
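Using a bead-based AlphaScreen, monomethylated H3K9 product from 2 h room-temperature reactions (G9a 20 nM, peptide 500 nM, SAM 20 uM) was detected with 0.5 ug/mL rabbit anti-H3K9me1 antibody.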
BAZ2B block = qHTS Assay for Inhibitors of BAZ2B. Bromodomain adjacent to zinc finger domain protein 2B (Homo sapiens), Q9UIF8. AlphaScreen BAZ2B-H3K14Ac peptide displacement. Potency, µM (titrated, usually from 114 µM), inactives show top-dose activity change, negative = inhibition, hits mostly inhibitors. actives 4.4% (n = 360,000). AID 504333, 2011; note: potency is the fitted concentration of half-maximal effect; % is set by controls: 0 for no effect and ±100 for the full control effect; nearly all actives have a fitted effect of over 60% in size
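BAZ2B (50 nM) with biotin-H3(5-23)K14Ac peptide (50 nM) in PBS pH 7.4, 0.01% Tween-20, preformed 30 min, then compound 30 min at room temperature; top concentration 110uM. AlphaScreen streptavidin donor/nickel chelate acceptor beads (10 ug/mL final), 20 min dark, signal read.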
CtBP-E1A inh = qHTS Assay for Inhibitors of the CtBP/E1A Interaction | activity change, % (no concentration beside the values) | actives 0.49% (n = 340,000) | CtBP / adenovirus E1A interaction (AlphaScreen) | AlphaScreen GST-E1A/His-CtBP binding, 1536-well; stronger effect = lower value | AID 651724, 2012; in the data active = activity change below about -65%; inconclusive = mostly about -30% to -63%; note: % is set by controls: 0 for no effect and ±100 for the full control effect
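AlphaScreen with 125 nM GST-E1A and 125 nM His-CtBP (5X stocks) in Tris pH 8.0, 300 mM NaCl, BSA, Tween 20, TCEP. Compounds preincubated 2 h at 37 deg C, then glutathione donor/nickel acceptor beads added for 1 h at 37 deg C in dark.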
HP1b chromo inh = HTS for Inhibitors of HP1-beta Chromodomain Interactions with Methylated Histone Tails | AlphaScreen HP1-beta / biotin-H3K9me3 peptide binding | actives 0.56% (n = 390,000) | Potency, µM (doses to about 114 µM), inactives show top-dose activity change, negative = inhibition, most hits filed as inhibitors; note: potency is the fitted concentration of half-maximal effect; nearly all actives have a fitted effect of over 70% in size
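Compound inhibition of the preformed complex between 50 nM HP1-beta and 50 nM biotinylated H3K9me3 peptide was read by AlphaScreen. Buffer was PBS pH 7.4 with 0.01% Tween-20. Incubations ran 30 min at room temperature, with 10 ug/mL donor/acceptor beads.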
Six1-Eya2 inh = qHTS Assay for Inhibitors of the Six1/Eya2 Interaction; Homeobox protein SIX1 (Homo sapiens) + Protein phosphatase EYA2 (Homo sapiens), …; AlphaScreen GST-Six1/His-Eya2 binding, biochemical; stronger effect = lower value; activity change, % (concentration not given with the values); actives 0.56% (n = 360,000); AID 651725, 2012; in the data active = activity change below about -65%; inconclusive = mostly about -30% to -63%; note: % is set by controls: 0 for no effect and ±100 for the full control effect
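GST-Six1 + His-Eya2 (5X stock: 250/500 nM); Tris pH 8.0, 300 mM NaCl, 0.05% BSA, 0.02% Tween 20; GSH donor/Ni acceptor beads; 1 h 37 °C dark; AlphaScreen readout.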
JMJD2A Tudor = qHTS Assay for Inhibitors of JMJD2A-Tudor Domain. Lysine-specific demethylase 4A (Homo sapiens), O75164. AlphaScreen JMJD2A-Tudor / H3K4me3 peptide binding. Potency, µM (series often up to 114 µM), inactives show top-dose activity change, negative = inhibition, hits mostly inhibitors. actives 4.4% (n = 390,000). AID 504339, 2011; note: potency is the fitted concentration of half-maximal effect; % is set by controls: 0 for no effect and ±100 for the full control effect; nearly all actives have a fitted effect of over 50% in size
Target sequence (O75164 whole entry, looked up, the tested form may be a part): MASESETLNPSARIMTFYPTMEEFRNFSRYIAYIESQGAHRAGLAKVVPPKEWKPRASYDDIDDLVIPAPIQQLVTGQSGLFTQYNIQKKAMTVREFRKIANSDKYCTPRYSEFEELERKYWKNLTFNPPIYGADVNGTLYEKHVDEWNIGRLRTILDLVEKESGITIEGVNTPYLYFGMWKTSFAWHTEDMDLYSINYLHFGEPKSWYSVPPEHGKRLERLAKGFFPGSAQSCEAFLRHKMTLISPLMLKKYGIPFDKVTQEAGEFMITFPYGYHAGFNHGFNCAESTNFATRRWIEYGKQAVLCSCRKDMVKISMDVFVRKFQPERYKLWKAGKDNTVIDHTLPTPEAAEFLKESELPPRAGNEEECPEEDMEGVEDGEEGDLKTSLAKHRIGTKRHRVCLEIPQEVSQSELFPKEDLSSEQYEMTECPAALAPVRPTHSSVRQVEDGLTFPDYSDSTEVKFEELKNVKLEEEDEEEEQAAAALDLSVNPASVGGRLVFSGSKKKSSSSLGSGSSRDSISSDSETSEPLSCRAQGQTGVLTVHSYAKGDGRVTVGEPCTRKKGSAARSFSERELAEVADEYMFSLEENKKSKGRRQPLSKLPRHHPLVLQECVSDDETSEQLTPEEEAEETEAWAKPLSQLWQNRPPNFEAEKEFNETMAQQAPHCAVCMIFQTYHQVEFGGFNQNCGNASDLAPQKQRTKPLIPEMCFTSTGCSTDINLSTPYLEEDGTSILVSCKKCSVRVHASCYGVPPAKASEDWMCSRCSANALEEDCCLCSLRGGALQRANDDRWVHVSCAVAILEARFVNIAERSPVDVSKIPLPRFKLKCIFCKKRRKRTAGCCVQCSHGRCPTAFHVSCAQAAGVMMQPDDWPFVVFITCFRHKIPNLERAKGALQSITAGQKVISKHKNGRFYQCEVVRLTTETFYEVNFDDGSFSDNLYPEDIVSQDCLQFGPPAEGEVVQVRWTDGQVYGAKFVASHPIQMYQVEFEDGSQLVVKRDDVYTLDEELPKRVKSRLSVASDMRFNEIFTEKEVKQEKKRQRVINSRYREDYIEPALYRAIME
An asterisk follows results filed as active; ! = not active in a repeat; [ ] = remark or other dose. Unless noted, calls come from the whole dose curve; as a rule, active = well fitted inhibition curve with a large enough effect; inconclusive = small, poorly fitted or top-dose-only effect; inactive = no such curve, though single readings can be large or run the other way.

How did COc1ccccc1CCC(=O)Nc1ccc(S(=O)(=O)Nc2cc(C)nc(C)n2)cc1 do in these assays?
G9a inh: 50.1µM*; BAZ2B block: 6.0%; CtBP-E1A inh: -25.3; HP1b chromo inh: 22.0%; Six1-Eya2 inh: -15.9; JMJD2A Tudor: -6.9%

Results for CN(C)CCN(C(=O)c1cccc(N2C(=O)CCC2=O)c1)c1nc2ccc(Br)cc2s1 ?
G9a inh: inconclusive; BAZ2B block: -5.3%; CtBP-E1A inh: 7.3; HP1b chromo inh: 9.7%; Six1-Eya2 inh: 1.7; JMJD2A Tudor: -9.6%

How did CNC(=O)CSc1nnc(NC(=O)Nc2ccccc2)s1 do in these assays?
G9a inh: 15.8µM*; BAZ2B block: 2.2%; HP1b chromo inh: 98.9%; JMJD2A Tudor: -3.9%

How did CCOc1cccc(C(=O)N(Cc2ccc(N(C)C)cc2)CC2CCCO2)c1 (stereo not given) do in these assays?
G9a inh: 14.1µM*; BAZ2B block: 50.1µM*; HP1b chromo inh: 3.0%; JMJD2A Tudor: inconclusive

How did CSc1ccc(/C=N/n2c(C3CCCCC3)n[nH]c2=S)cc1 do in these assays?
G9a inh: 11.2µM*; BAZ2B block: inconclusive; CtBP-E1A inh: -9.2; HP1b chromo inh: inconclusive; Six1-Eya2 inh: -9.7; JMJD2A Tudor: inconclusive

How did O=C(Nc1ccc(Cl)c(Cl)c1)N(Cc1c[nH]c2ccccc12)C1CCCCC1 do in these assays?
G9a inh: 3.7%[59 µM]; HP1b chromo inh: 0.0%; JMJD2A Tudor: -30.3%

Results for CCNC(=S)N1CCN(Cc2ccccc2)CC1 ?
G9a inh: 15.8µM*; BAZ2B block: 50.1µM*; CtBP-E1A inh: 11.2; HP1b chromo inh: inconclusive; Six1-Eya2 inh: 1.4; JMJD2A Tudor: 8.91µM*

Results for Cc1c(-c2ccccn2)c(=O)[nH]n1-c1ccc(F)cc1 ?
G9a inh: -29.1%; BAZ2B block: 50.1µM*; CtBP-E1A inh: inconclusive; HP1b chromo inh: 28.5%; Six1-Eya2 inh: inconclusive; JMJD2A Tudor: inconclusive

How did CCC(C)Sc1oc(-c2ccco2)nc1S(=O)(=O)c1ccc(Cl)cc1 (stereo not given) do in these assays?
G9a inh: -8.4%[59 µM]; BAZ2B block: -0.5%; HP1b chromo inh: 41.8%; JMJD2A Tudor: 9.2%

How did COc1cc(OC)c(OC)cc1CN1CCC(O)CC1 do in these assays?
G9a inh: inconclusive; BAZ2B block: inconclusive; CtBP-E1A inh: 7.9; HP1b chromo inh: inconclusive; Six1-Eya2 inh: 7.0; JMJD2A Tudor: 17.8µM*

What do the screens show for `Cn1nnc(C(O)CNCc2ccc(Cl)cc2)n1` (stereo not given)?
G9a inh: -48.0%[59 µM]; BAZ2B block: -31.3%; CtBP-E1A inh: -7.6; HP1b chromo inh: 32.1%; Six1-Eya2 inh: -0.4; JMJD2A Tudor: -2.5%

Results for C#CCOC(=O)CCCNc1ccc([N+](=O)[O-])cc1[N+](=O)[O-] ?
G9a inh: -22.8%[59 µM]; BAZ2B block: 50.1µM*; CtBP-E1A inh: -0.5; HP1b chromo inh: -22.2%; Six1-Eya2 inh: -10.5; JMJD2A Tudor: 56.2µM*

What do the screens show for `COc1cc(NC(=O)CN2C(=O)CCc3cc(Br)ccc32)cc(OC)c1OC`?
G9a inh: 6.1%[59 µM]; BAZ2B block: -10.9%; HP1b chromo inh: 11.7%[57 µM]; JMJD2A Tudor: -26.5%

What do the screens show for `COC(=O)[C@H](Cc1ccccc1)NC(=O)[C@@H](N)CC(=O)OCc1ccccc1`?
G9a inh: 5.5%[0.501 µM]; BAZ2B block: inconclusive; CtBP-E1A inh: 5.0; HP1b chromo inh: -10.6%; Six1-Eya2 inh: 2.3; JMJD2A Tudor: inconclusive

How did Cc1sc2nc(CSC(C)C(=O)Nc3ccccn3)[nH]c(=O)c2c1C (stereo not given) do in these assays?
G9a inh: 7.94µM*; BAZ2B block: 6.5%; CtBP-E1A inh: 5.1; HP1b chromo inh: 19.5%; Six1-Eya2 inh: 3.0; JMJD2A Tudor: -8.1%

Results for CC(=O)c1ccc(OCC(O)CN(C)Cc2cccs2)cc1 (stereo not given) ?
G9a inh: 3.55µM*; BAZ2B block: 50.1µM*; CtBP-E1A inh: -2.7; HP1b chromo inh: inconclusive; Six1-Eya2 inh: 5.9; JMJD2A Tudor: 7.94µM*

What do the screens show for `CC(C)(C)c1ccc(Oc2ccc(NC(=O)CCC(=O)OCC(=O)c3ccccc3)cc2)cc1`?
G9a inh: 0.5%[59 µM]; BAZ2B block: -1.5%; HP1b chromo inh: 25.5%; JMJD2A Tudor: 5.2%

Results for O=C(O)/C=C/C(=O)Nc1ccc2c(c1)C(=O)c1ccccc1C2=O ?
G9a inh: 44.7µM*; BAZ2B block: inconclusive; CtBP-E1A inh: -22.6; HP1b chromo inh: 13.3%; Six1-Eya2 inh: -67.0*; JMJD2A Tudor: -21.1%

How did CN1CCCN(Cc2ccccc2C(F)(F)F)CC1 do in these assays?
G9a inh: inconclusive; BAZ2B block: 50.1µM*; CtBP-E1A inh: 0.0; HP1b chromo inh: inconclusive; Six1-Eya2 inh: -7.3; JMJD2A Tudor: 0.708µM*

What do the screens show for `COc1ccc(NC(=O)CCN2CCN(CCO)CC2)c(OC)c1`?
G9a inh: -49.4%[59 µM]; BAZ2B block: -18.6%; HP1b chromo inh: -2.1%; JMJD2A Tudor: -15.2%

How did COc1ccc(N2CC(NC(=O)COc3ccccc3C)CC2=O)cc1OC (stereo not given) do in these assays?
G9a inh: 13.6%[59 µM]; BAZ2B block: -1.9%; HP1b chromo inh: 39.3%; JMJD2A Tudor: -14.3%

How did CCOCc1nnc(NC(=O)c2cc(C(=O)OC)cc([N+](=O)[O-])c2)s1 do in these assays?
G9a inh: 50.1µM*; BAZ2B block: inconclusive; CtBP-E1A inh: -0.3; HP1b chromo inh: 3.2%; Six1-Eya2 inh: 8.5; JMJD2A Tudor: 44.7µM*

What do the screens show for `CN(C)c1cccc(C(=O)N2CCC(c3ccncc3)CC2)c1`?
G9a inh: -2.4%[59 µM]; BAZ2B block: -13.1%; HP1b chromo inh: 15.6%; JMJD2A Tudor: -16.7%

What do the screens show for `COc1ccc(OCC(=O)NS(=O)(=O)c2ccc(Cl)cc2)cc1`?
G9a inh: 17.1%[59 µM]; BAZ2B block: 1.2%; CtBP-E1A inh: 6.1; HP1b chromo inh: 34.0%; Six1-Eya2 inh: 3.1; JMJD2A Tudor: -2.8%

What do the screens show for `COCCN1C(=O)c2oc3ccc(C)cc3c(=O)c2C12C(=O)N(C)c1ccccc12` (stereo not given)?
G9a inh: -26.7%[59 µM]; BAZ2B block: -7.7%; HP1b chromo inh: 40.0%; JMJD2A Tudor: -14.2%

What do the screens show for `CCOC(=O)C1CCN(c2ncnc3c2c(-c2ccccc2)cn3-c2ccc(C)c(Cl)c2)CC1`?
G9a inh: 1.9%[59 µM]; BAZ2B block: -0.8%; HP1b chromo inh: -4.8%; JMJD2A Tudor: -18.7%

Results for O=c1cc(-c2ccc3c(c2)OCO3)oc2ccccc12 ?
G9a inh: -31.1%; BAZ2B block: -1.6%; CtBP-E1A inh: 9.8; HP1b chromo inh: 17.0%; Six1-Eya2 inh: 9.1; JMJD2A Tudor: 1.7%

Results for COC(=O)c1sccc1NC(=O)CN1CCN(c2ccc(F)cc2)CC1 ?
G9a inh: 44.7µM*; BAZ2B block: inconclusive; CtBP-E1A inh: -2.0; HP1b chromo inh: -13.6%; Six1-Eya2 inh: -16.6; JMJD2A Tudor: inconclusive

Results for C=CCN1CN(S(=O)(=O)c2cccc(Cl)c2)c2nc3ccccc3nc21 ?
G9a inh: 79.4µM*; BAZ2B block: -29.7%; HP1b chromo inh: 36.0%; Six1-Eya2 inh: -5.3; JMJD2A Tudor: -3.9%
